CHX counter – counter-screen hit for Shiga toxin inhibitors, cycloheximide; max response, %; 300,000 tested, 12% active; AID 2314; cell reporter, cycloheximide protein synthesis inhibition counterscreen; in the data active = max response mostly above about 13%, no sharp cut-off; inactive = mostly below about 14%; also: read at 38.3 µM for the half of the compounds with a filed dose; 0% is about no effect
LmPK inhibitor – LmPK (Leishmania mexicana) enzyme inhibition; purified LmPK, Kinase-Glo ATP luminescence, 1 h; Potency, µM (titrated, usually from 57.5 µM), for inactives: at the top dose activity change, negative = inhibition, hits mostly inhibitors; 290,000 tested, 0.37% active; AID 1721; also: potency is read from the fitted curve at half-maximal effect; % is scaled to controls: 0 for no effect and ±100 for the full control effect
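In 50 mM imidazole pH 7.2 with 7 mM MgCl2, LmPK (0.1 nM) turned over PEP (0.5 mM) and ADP (0.1 mM) for 1 h at room temperature. Luciferase read-out of ATP.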
Shiga toxin inh – blocks Shiga toxin action in Vero cells | Vero cells, Shiga toxin protein synthesis inhibition reporter | inhibition, % at 38.7 µM | 290,000 tested, 9.2% active; in the data active = inhibition mostly above about 28%, no sharp cut-off; inactive = mostly below about 43%; also: 0% is about no effect
Giardia FBPA inh – blocks Giardia fructose-bisphosphate aldolase activity; Potency, µM (titrated, usually from 59.6 µM), for inactives: at the top dose activity, negative = inhibition, hits mostly inhibitors; AID 2451; purified Giardia FBPA; 290,000 tested, 0.71% active; also: potency is read from the fitted curve at half-maximal effect; % is scaled to controls: 0 for no effect and ±100 for the full control effect; nearly all actives have a fitted effect of over 55% in size
Target sequence (A8B2U2 whole entry, looked up): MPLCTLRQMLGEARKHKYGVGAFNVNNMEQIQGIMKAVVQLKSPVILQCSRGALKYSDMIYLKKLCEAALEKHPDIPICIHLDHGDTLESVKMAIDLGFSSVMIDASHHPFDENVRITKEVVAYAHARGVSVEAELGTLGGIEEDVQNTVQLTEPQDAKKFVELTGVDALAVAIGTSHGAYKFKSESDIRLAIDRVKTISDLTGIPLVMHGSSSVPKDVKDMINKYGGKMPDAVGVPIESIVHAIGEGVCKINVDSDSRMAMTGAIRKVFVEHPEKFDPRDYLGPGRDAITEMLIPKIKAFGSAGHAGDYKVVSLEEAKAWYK
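40 nM FBPA preincubated 10 min at RT with compound (up to 57.5 uM final), then substrate plus GAPDH/TPI/NAD/arsenate coupling and diaphorase/resazurin added. Fluorescence read after 20 min at RT, 525/598 nm.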
Sm TGR inh – inhibitors of Schistosoma mansoni thioredoxin glutathione reductase | purified TGR, DTNB reduction, TNB absorbance 405 nm | Potency, µM (highest dose often 114 µM), for the others: at the top dose activity change, negative = inhibition, usual class: inhibitors | 360,000 tested, 3% active; also: potency is read from the fitted curve at half-maximal effect; % is scaled to controls: 0 for no effect and ±100 for the full control effect; nearly all actives have a fitted effect of over 60% in size
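Kinetic colorimetric format: TGR-catalysed, NADPH-driven DTNB reduction monitored via TNB absorbance. Enzyme dispensed at 20 nM; compound exposure 15 min at room temperature before reaction start.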
TbPYK inhibitor – inhibitors of Trypanosoma brucei pyruvate kinase | TbPYK enzyme, Kinase-Glo Plus ATP luminescence, 45 min | AID 624173 | Potency, µM (titrated, usually from 76.8 µM), for inactives: top-dose activity, negative = inhibition, actives largely listed as inhibitors | 410,000 tested, 0.12% active; also: potency is read from the fitted curve at half-maximal effect; % is scaled to controls: 0 for no effect and ±100 for the full control effect; nearly all actives have a fitted effect of over 50% in size
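TbPYK + substrate in 50 mM TEA pH 7.2, 100 mM KCl, 10 mM MgCl2, 0.05% BSA, 0.01% Tween-20; cpd pinned; ADP 130 uM final; 45 min RT; Kinase-Glo Plus 10 min; luminescence endpoint.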
* marks the source's active call; other numbers are inactive results; ? = inconclusive; . = no result given; [ ] = dose if it differs, or a comment. The full list was thinned out, with hits kept by preference. Unless noted, calls follow the shape of the dose curve; as a rule, active = well fitted curve in the direction sought with a large enough effect; inconclusive = small, poorly fitted or top-dose-only effect, or another doubt; inactive = no such curve, though single readings can be large; an effect the other way counts as inactive or inconclusive.

SMILES	CHX counter	LmPK inhibitor	Shiga toxin inh	Giardia FBPA inh	Sm TGR inh	TbPYK inhibitor
Clc1cnc(N/N=C/c2ccncc2)c(Cl)c1	15.6*	3.2%	48.6*	-1.5%	4.0%	-3.7%
COC(=O)Cn1nnc(-c2cccc(OC)c2)n1	21.9*	-12.1%	65.4*	-0.7%	6.5%	8.1%
COc1cc(OC)c(OC)cc1C=Cc1ccc2ccccc2n1	.	.	.	.	.	-4.6%
COc1ccc(/C=C2\C(=O)ON=C2c2ccccc2)cc1	15.2	0.5%	17.5	-8.4%	?	-24.7%
CC(=O)c1cnc2cc(C)nn2c1C	-1.8	-3.7%	-4.2	0.4%	2.5%	-8.1%
CN(C)S(=O)(=O)c1ccc(C(=O)NCCSc2ccccc2)cc1	48.1*	6.1%	151.0*	1.3%	-19.9%	-2.4%
CCOC(=O)N/N=C1/C[C@@H](O)[C@@H](O)[C@@H]2[C@@H]3C(=O)N(C(C)(C)C)C(=O)[C@H]3CC[C@@H]12	.	.	.	-1.3%[12.9 µM]	.	.
Clc1ccc(-c2cn3cccnc3n2)cc1	18.7*	-1.1%	22.0	-1.4%	4.6%	0.9%
Cc1ccc(-c2c3c(=O)n(C)c(=O)n(C)c3cn2Cc2ccccn2)cc1	16.8	6.8%	20.8	-11.8%	35.5µM*	-15.9%
O=C(NCCc1ccc(F)cc1)C(=O)NCC(c1ccco1)S(=O)(=O)c1cccs1 (centres undefined)	.	.	.	.	?	-7.1%
COc1cc(OC)c(NC(=O)c2cccc(F)c2)cc1Cl	9.6	-0.7%	31.0	-7.1%	2.6%	1.0%
O=C(/C=C/c1ccco1)NCCc1ccccc1	47.3*	1.3%	81.2*	-2.2%	7.94µM*	0.2%
CN1C/C(=C/c2ccncc2)C(=O)/C(=C/c2ccncc2)C1	32.3*	3.9%	36.0	-10.5%	?	2.2%
Cc1cc(OCc2cccc(Cl)c2)c(C)cc1CN1CCOCC1	23.8*	4.1%	25.0	0.7%	2.2%	-5.9%
O=C(Nc1nc2ccc([N+](=O)[O-])cc2s1)c1c(F)cccc1F	2.7	3.9%	17.2	5.1%	-20.1%	3.4%
CCNC(=O)C1CCCN(C(=O)c2cccc(C#N)c2)CC1 (centres undefined)	.	.	.	.	.	-6.9%
CC1CCc2c(sc3nc(-c4cc5ccccc5oc4=O)nc(Cl)c23)C1 (centres undefined)	.	.	.	.	-5.9%	2.6%
C[C@]12CCC(=O)C=C1[C@@H]1C[C@H]1[C@H]1[C@@H]3[C@@H]4C[C@H]4[C@@]4(CCC(=O)O4)[C@@]3(C)CC[C@@H]12	.	.	.	.	.	4.6%
Cc1ccc(/C=C/C(=O)c2c(C)nc3ccccn23)cc1	39.5*	-24.3%	69.7*	-7.8%	9.9%	-12.6%
N#C/C(=C1/SCC(c2ccccc2Cl)S1)n1ccnc1 (centres undefined)	.	.	.	.	.	2.6%
COC(=O)c1ccccc1NC(=O)CN(CCc1ccccc1)S(C)(=O)=O	-1.0	5.7%	-7.3	-11.7%	-0.1%	-4.2%
COc1ccc(-c2nn3c(-c4ccccc4)nnc3s2)cc1	10.4	5.2%	27.5	-0.1%	-5.3%	5.5%
COC(CNc1ncnc2sc(-c3ccccc3)cc12)OC	13.6	-3.0%	25.9	-1.1%	-24.5%	2.5%
CCNC(=O)C1(C)CCN(C(=O)C(c2ccccc2)c2ccccc2)C1 (centres undefined)	.	.	.	.	.	-3.7%
[O-]/[N+](=C\c1ccco1)c1ccc(Cl)cc1	61.2*	-2.5%	82.3*	13.5%	-35.0%	0.0%
SMILES	CHX counter	LmPK inhibitor	Shiga toxin inh	Giardia FBPA inh	Sm TGR inh	TbPYK inhibitor
O=C(/C=C/c1ccccc1)c1ccc2c(c1)OCCCCO2	42.8*	?	41.4*	-5.6%	5.9%	-14.7%
CCc1cccc(NC(=O)Cn2c(-c3ccc(F)cc3)cc(C(C)=O)c2C)c1	.	.	.	.	0.8%	-0.7%[15.4 µM]
COc1cc(/C=N/n2cc(-c3ccccc3)[nH]c2=S)cc(OC)c1O	62.1*	2.51µM*	35.8	-7.7%	2.9%	1.12µM*
COc1ccc(/C=C/C(=O)c2ccc(C)s2)cc1	.	.	.	-3.0%	.	.
CC(C)Cn1nc(NC(=O)c2cccc(Cl)c2)c2cc3ccccc3nc21	.	.	.	.	9.7%	-4.4%
O=C(c1cc(-c2ccco2)nn1-c1cccc(Cl)c1)N1CCCCC1	-1.4	-25.3%	-1.5	1.5%	7.08µM*	10µM*
Cc1cccc(N=C2NC(=O)/C(=C/c3cccn3C)S2)c1	26.8*	5.3%	52.2*	2.1%	-18.1%	-2.3%
Cc1cc(NC(=O)c2cc(C)on2)no1	8.4*	1.4%	37.1	3.9%	1.7%	-2.0%
O=C(NC(=S)Nc1ccccc1O)c1ccc(Cl)cc1Cl	30.4*	-3.9%	94.2*	-13.9%	.	-1.2%
Nc1c(-c2ccc(Cl)cc2)cnc2ncnn12	-2.3	-0.8%	23.0	6.1%	10.1%	5.6%
COc1ccccc1CN1CC(C(=O)N(C)CCc2ccccn2)CCC1=O (centres undefined)	.	.	.	.	.	1.9%
CN(C)c1ccc(/C=N/NC(=O)c2ccc3c(c2)OCCO3)cc1	34.3*	-8.3%	48.4*	4.0%	-14.8%	-6.4%
CC/C=C\C/C=C\C/C=C\C/C=C\C/C=C\C/C=C\CCC(=O)NCC(=O)O	.	.	.	-2.4%	.	.
c1ccc(CCSc2ncnc3nc[nH]c23)cc1	29.2*	0.0%	38.9*	-25.1%	2.5%	-2.9%
Cc1ccccc1-c1nc(-c2ccc(NC(=O)c3cccs3)cc2)no1	46.0*	-10.9%	82.4*	4.1%	7.6%	4.5%
Cc1cc(=O)oc(C)c1C(=O)OCC(=O)c1ccc(Br)cc1	24.2*	0.9%	70.2*	2.0%	-3.5%	2.1%
CC1(C(=O)Nc2cccc(C(F)(F)F)c2)Cc2c(-c3ccc4c(c3)OCO4)ccnc2O1 (centres undefined)	.	.	.	.	.	-2.0%
Cc1ccc(-n2c(=O)c3sc4ccccc4c3n(CC(=O)NC3CCCC3)c2=O)cc1C	.	.	.	.	1.2%	4.3%
Cc1ccc(N2CC(c3nc(-c4ccc(Cl)cc4)no3)CC2=O)cc1F (centres undefined)	.	.	.	.	-7.1%	0.2%

Bioassay records (PubChem BioAssay)
